Bioassay records: PubChem, several laboratories
CYP2C19 inh: blocks human cytochrome P450 2C19. CYP2C19 Supersomes, luciferin-H EGE luminescence, 30 min. inhibition, % at 5 µM. hit rate 21% among 96,000. AID 778;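 active = CYP2C19 inhibition above a set limit at 5 µM in the primary screen, cut at about 50% in these data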;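 note: plate controls were negative control wells for no effect and 2.5 mM tranylcypromine positive control for full effect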
CYP2C9 act: increases human cytochrome P450 2C9 activity. recombinant CYP2C9, luciferin-H conversion, luminescence; hits give high values; factor 1 = untreated enzyme, 0 = blocked. activation factor at 5 µM. AID 1024. P11712. hit rate 1.4% among 96,000;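 active = activation factor of 2 or more for CYP2C9 at a 5 µM dose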;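 note: 0 = sulfaphenazole-blocked wells and 1 = vehicle-only wells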
sEH inhibitor: blocks human soluble epoxide hydrolase activity. P34913. inhibition, % at 2 µM. recombinant human sEH enzymatic activity assay. AID 707. hit rate 0.34% among 91,000; in the data active = inhibition above about 80%
Target sequence (P34913 whole entry, looked up): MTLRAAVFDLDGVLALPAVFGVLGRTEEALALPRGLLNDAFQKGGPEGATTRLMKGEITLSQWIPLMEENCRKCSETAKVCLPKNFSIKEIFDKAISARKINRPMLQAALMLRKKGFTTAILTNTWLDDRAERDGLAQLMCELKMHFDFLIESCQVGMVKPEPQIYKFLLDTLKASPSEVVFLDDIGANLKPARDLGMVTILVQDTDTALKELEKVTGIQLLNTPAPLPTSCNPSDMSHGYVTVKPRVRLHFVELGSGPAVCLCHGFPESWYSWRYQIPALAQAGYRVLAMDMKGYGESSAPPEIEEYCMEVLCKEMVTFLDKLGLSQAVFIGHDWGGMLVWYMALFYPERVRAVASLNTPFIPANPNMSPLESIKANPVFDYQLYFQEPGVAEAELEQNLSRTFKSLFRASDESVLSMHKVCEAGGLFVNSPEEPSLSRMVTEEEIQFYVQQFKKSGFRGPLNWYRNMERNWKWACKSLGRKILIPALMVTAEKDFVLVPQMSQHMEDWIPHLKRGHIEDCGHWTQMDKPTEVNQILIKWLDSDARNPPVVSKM
CYP2C19 activ: activators of human cytochrome P450 2C19. P33261. recombinant CYP2C19, luciferin-H EGE luminescence; hits give high values; 0 = fully inhibited enzyme, 1 = untreated enzyme. activation factor at 5 µM. 96,000 tested, under 10 active. AID 1025;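 active = activation factor of at least 2 at 5 µM in the primary screen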;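 note: 0 = wells with 2.5 mM tranylcypromine and 1 = vehicle-only wells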
CYP2C9 inh: human CYP2C9 inhibition; P11712; CYP2C9 Supersomes, luciferin-H conversion, luminescence; inhibition, % at 5 µM; hit rate 20% among 96,000;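 active = blocking of liver enzyme CYP2C9 beyond about 50% at 5 µM, limit read from the data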
sEH act: activators of human soluble epoxide hydrolase; activation, % at 2 µM; purified human sEH enzymatic activity, activator screen; P34913; hit rate 0.04% among 91,000; AID 717; in the data active = activation above about 37%
* marks the source's active call; other numbers are inactive results; x = no result given. Most compounds without a hit are left out; they make up all but 27% or so of the library.

SMILES	CYP2C19 inh	CYP2C9 act	sEH inhibitor	CYP2C19 activ	CYP2C9 inh	sEH act
O=C(CSc1nc2ccccc2c(=O)n1-c1ccccc1)NCc1ccc2c(c1)OCO2	19	0.8	10	0.8	18	-9
CCOC(=O)C1=C(N)Oc2c(oc(CO)cc2=O)C1c1ccc(F)cc1 (stereo unspecified)	x	x	-1	x	x	1
CCOC(=O)c1sc(NC(=O)CSc2nnnn2-c2ccccc2)nc1C	13	0.7	8	0.9	30	-9
COc1cc(NC(=O)c2ccc(COCC(F)(F)F)cc2)cc(OC)c1OC	15	1	1	0.9	2	2
CCOc1cc(/C=C2/C(=N)N3OC(C)=CC3=NC2=O)ccc1OCCOc1ccccc1	41	0.4	-5	0.6	62*	4
O=C(CSc1ncnc2c1oc1ccccc12)Nc1ccccc1F	-13	0.8	-8	1.1	20	10
N#Cc1ccc(C(=O)Nc2ccc(N3CCN(C(=O)c4ccco4)CC3)cc2)c(F)c1	12	0.8	37	0.9	20	-36
CCn1c(COc2cccc(C)c2)nnc1SCC(=O)N1CCCC1	14	1	-13	0.9	2	13
O=C(Cc1coc2ccc3ccccc3c12)N1CCCC1	34	1.9	0	0.7	-86	0
CCOc1ccccc1N1CCN(CC(O)COc2ccc3c(C)cc(=O)oc3c2)CC1 (stereo unspecified)	20	0.9	x	0.8	15	x
CC1(C)Cn2c(nnc2-c2cccc(O)c2)S1	17	0.9	2	0.8	10	-4
CCOC(=O)c1sc(NC(=S)NC(=O)CC(C)C)cc1C	-8	1.1	4	1.1	-8	-3
CC(=O)c1c(C)cc(C)c(CSc2nnc(-c3ccco3)o2)c1C	45	0.5	3	0.5	51*	-5
O=C(Nc1ccc2c(c1)OCO2)N1CCN(c2ncccn2)CC1	46	0.7	34	0.5	29	-32
O=[N+]([O-])c1ccc(N2CCN(S(=O)(=O)Cc3ccccc3)CC2)cc1N1CCOCC1	56*	0.5	-2	0.4	53*	2
COc1ccccc1NC(=O)C1(C)Cc2ccccc2C(=O)O1 (stereo unspecified)	40	2.3*	x	0.6	-134	x
COc1ccc(NC(=O)CSc2ccc3c(c2)OCCO3)cc1OC	46	0.4	-9	0.5	64*	10
Cn1c(=O)cc(OCC(=O)Nc2ccccn2)c2ccccc21	53*	0.7	4	0.5	35	-3
Cc1cc(N2CCC(C(=O)N3CCN(c4cccc(C)c4C)CC3)CC2)n2ncnc2n1	-9	1.3	x	1.1	-33	x
CCOc1cccc(C(=O)N(Cc2ccc(F)cc2)C2CCS(=O)(=O)C2)c1 (stereo unspecified)	51*	0.7	5	0.5	30	-4
NC(=O)NC(Cc1ccccc1)c1ccccc1 (stereo unspecified)	47	1	x	0.5	2	x
O=C(Nc1nccs1)c1ccc(Br)c(S(=O)(=O)N2CCOCC2)c1	x	x	13	x	x	-12
CC1(C)OC(=O)C(=CNC(CCC(N)=O)C(=O)O)C(=O)O1 (stereo unspecified)	-9	1.1	-8	1.1	-6	7
COc1ccc(CCNC(=O)Cc2nn(C)c(=O)c3ccccc23)cc1OC	-21	1.1	8	1.2	-9	-8
COc1ccc(N2CCN(C(=O)C3CCCN(S(=O)(=O)c4cccc5cccnc45)C3)CC2)cc1 (stereo unspecified)	65*	1.1	0	0.3	-12	1
SMILES	CYP2C19 inh	CYP2C9 act	sEH inhibitor	CYP2C19 activ	CYP2C9 inh	sEH act
Cc1ccc(OCC(=O)N/N=C\c2cn(C)c3ccccc23)c([N+](=O)[O-])c1	22	1.1	1	0.8	-7	2
Cc1nc2ccc(S(=O)(=O)NCC(=O)N3CCOCC3)cc2s1	9	1	3	0.9	3	-4
Cc1onc(-c2ccccc2Cl)c1C(=O)Nc1ccc(-c2nnc3n2CCCCC3)cc1	18	1	-13	0.8	3	16
O=C(Nc1cccc(-c2cn3ccsc3n2)c1)c1ccccc1	59*	0.2	x	0.4	85*	x
O=[N+]([O-])c1cccc(-n2nnnc2CN2CCCCCC2)c1	94*	0.6	-10	0.1	43	14
CCC1Oc2ccc(C)cc2N(CC(=O)N(Cc2cccnc2)Cc2ccc(C)o2)C1=O (stereo unspecified)	72*	0.4	9	0.3	63*	-9
c1cc2ccc3ccc(-n4cnnn4)c4ccc(c1)c2c34	42	1.4	-19	0.6	-35	17
O=C(c1noc2c1CCCC2)N1CCN(Cc2ccccc2)CC1	97*	1	x	0	4	x
CCc1ccccc1N(C(=O)CCC(=O)Nc1cc(C)on1)C(C(=O)NC1CCCC1)c1ccco1 (stereo unspecified)	75*	0.4	x	0.3	58*	x
COCCNC(=O)C(OC(=O)c1cc2oc(C)cc2n1C)C(C)C (stereo unspecified)	18	0.8	4	0.8	18	-4
COc1cccc(CNC(=O)Cn2cccc2)c1	46	0.8	-7	0.5	22	8
COC(=O)c1ccc(Cn2cc(Cl)cn2)cc1	99*	0.5	-21	0	53*	23
COc1cccc(-c2cc(C(F)(F)F)nc(N3CCN(c4ccccc4)CC3)n2)c1	7	0.7	3	0.9	28	-3
CC(=O)Nc1ccc(S(=O)(=O)Nc2cccc(-c3nc4ccccc4o3)c2)cc1	91*	0	-5	0.1	98*	3
O=C(Nc1ccc(C(=O)Oc2ccccc2)c(O)c1)c1ccco1	41	0.6	2	0.6	42	-2
Cc1cc(Cl)ccc1Oc1cccc(C(=O)/C(C#N)=C/N(C)C)c1	70*	0.8	6	0.3	23	-6
O=C(c1cccc(Cl)c1)N1CCN(c2ccccn2)CC1	90*	0.2	-23	0.1	79*	23
Cc1ccc(-c2cn3cccnc3n2)cc1NC(=O)c1c(-c2ccccc2Cl)noc1C	54*	0.5	-18	0.5	45	18
CCc1nc(OCCN(C)C)c2oc3ccccc3c2n1	-9	0.9	-1	1.1	6	4
